This passage reports outcome results from PubChem BioAssay AID1347383 (Zoeller Lab, School of Medicine, Boston University, 2020).

The structures appear in SMILES notation. The source made the active and inactive calls.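 Rule for the calls: active = cell survival after UV exposure 2 SD above solvent-only control wells at 10 µM, confirmed on one or two repeats; inactive = the rest.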

The assay is described as follows: protection of CHO cells from pyrene-fatty acid UV killing, primary screen, phospholipid biosynthesis inhibitor project, ZR-82 cells, Analyticon library, screen 2 (AID 1347383).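 Note: survival reflects blocked phospholipid synthesis cutting uptake of the phototoxic fatty acid; compound and fatty acid exposure 3 h then viability read next day.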 The following applies: ZR-82 CHO cells, CellTiter Blue, at 10 µM, peroxisome-deficient CHO-K1 variant, with DGAT-1, DGAT-2 and ACAT inhibitors. On the technique in general: Alamar Blue is a resazurin reagent that responds to reducing activity.
Take `O=c1c(-c2ccc(O)cc2)coc2cc(O)ccc12`: the call was inactive.

Turning to `CC1=C(C)C(=O)OC(C(C)C2C(O)CC3C4C5OC5C5(O)CC=CC(=O)C5(C)C4CCC32C)C1` (stereo not given), the outcome was inactive.

Turning to `CC(=O)C(C)C1OC(CCO)c2cc(C)ccc2C1C` (stereo not given), the call was inactive.

Consider `Cc1cc(O)c2c3c(c(O)c4c(c13)OC(C)C4(C)C)C(=O)O2` (stereo not given), for which the molecule was called inactive.

In the case of `C/C=C/[C@@H]1C=C[C@@H]2C[C@H](C)CC[C@H]2[C@]1(C)C(O)=C1C(=O)[C@@H](CO)N(C)C1=O`, the result was inactive.

As to `CO[C@H]1/C=C/[C@@](C)(O)/C=C/C(=O)O[C@H](C)[C@@H](C)CC/C=C/1C`, the molecule was called inactive.

`O=c1c(O)c(-c2ccccc2)oc2cc(O)cc(O)c12`: the outcome was inactive.

As to `COc1c2c(c(OC)c3oc(=O)ccc13)OC(C)(C)C(O)C2O` (stereo not given), the result was inactive.

For the molecule `CC1(C)C=Cc2c(ccc3c2O[C@@H]2COc4cc5c(cc4[C@@]2(O)C3=O)OCO5)O1`, the result was inactive.

As for `COc1cc(C[C@H]2C(=O)OC[C@@H]2Cc2ccc(OC)c(OC)c2)ccc1O`, the result was inactive.

In the case of `Cc1cc(O)cc2c(=O)oc(CC(C)O)cc12` (stereo not given), the molecule was classed as inactive.

Regarding `COc1cc2c(c(OC)c1OC)-c1ccc(OC)c(=O)cc1[C@@H](NC(C)=O)CC2`, the result was inactive.

With `Cc1c(O)cc(O)c2c1OC(c1ccccc1)CC2=O` (stereo not given), the call was inactive.

Regarding `CCCc1c(C(=O)O)cc2c(c1O)C(=O)c1c(O)cccc1C2=O`, the call was inactive.

Consider `OC1c2ccccc2-c2c3c(cc4c2C1NCC4)OCO3` (stereo not given), for which the molecule was called inactive.

Consider `Cc1c(O)cc2c(c1O)C(=O)[C@@H](O)[C@H](c1ccc(O)c(O)c1)O2`, for which the call was inactive.

In the case of `CC(O)C(O)/C=C/c1cccc(=O)o1` (stereo not given), the call was inactive.

In the case of `CCC(C)C(=O)OC1CC(C)C=C2C=CC(C)C(CCC(O)CC(O)CC(=O)O)C21` (stereo not given), the outcome was inactive.

With `CC[C@H](C)C(=O)O[C@H]1CCC=C2C=C[C@H](C)[C@H](CC[C@H]3C[C@@H](O)CC(=O)O3)[C@H]21`, the outcome was inactive.

`O=C(O)c1ccc(CO)o1`: the call was inactive.

With `O=C1CC(c2ccc(O)cc2)Oc2cc(O)ccc21` (stereo not given), the call was inactive.

For the molecule `COc1ccc2ccc(=O)oc2c1`, the molecule was called inactive.

Turning to `O=C(O)c1cc(O)c2c(c1)C(=O)c1cccc(O)c1C2=O`, the outcome was inactive.

Take `C=CCC1=CC(OC)(C(C)Cc2ccc3c(c2)OCO3)C(OC)=CC1=O` (stereo not given): the outcome was inactive.

With `O=C(O)C1(O)C[C@@H](O)C(O)[C@H](O)C1` (stereo not given in full), the call was inactive.

As to `Oc1ccccc1-c1c(O)cc(O)c(-c2ccccc2)c1O`, the result was inactive.

For `CCCC(O)C1OCC2=C1C(O)C1OC1C2O` (stereo not given), the result was inactive.

`CCC(=O)C1OC(O)(CCC2=CCOC2=O)C2(C)CCCC(C)(C)C12` (stereo not given): the molecule was called inactive.

For the molecule `CC1Cc2cc(O)c(O)cc2C(c2ccc(O)c(O)c2)C1C` (stereo not given), the call was inactive.

Take `CC(=O)O[C@@H]1CC[C@@]2(C)C(CC[C@]3(C)C2C(=O)C=C2[C@@H]4[C@@H](C)[C@H](C)CC[C@]4(C)CC[C@]23C)[C@@]1(C)C(=O)O` (stereo not given in full): the molecule was classed as inactive.

Regarding `C[C@@H]1O[C@@H](Oc2c(-c3ccc(O)c(O)c3)oc3cc(O)cc(O)c3c2=O)[C@H](O)[C@H](O)[C@H]1O`, the molecule was classed as inactive.

As to `CC1(C)C2CC[C@]3(C)C(C(=O)C=C4[C@H]5C[C@@](C)(C(=O)O)CC[C@]5(C)CC[C@]43C)[C@@]2(C)CC[C@@H]1O` (stereo not given in full), the call was inactive.

For the molecule `COc1ccc(OC2OC(COC3OCC(O)C(O)C3O)C(O)C(O)C2O)cc1OC` (stereo not given), the molecule was classed as inactive.

Consider `C=C(C(=O)O)[C@@H]1CC[C@H](C)[C@@H]2CC(=O)C(C)=C2C1`, for which the call was inactive.

With `COc1c(OC)c(OC)c2c(c1OC)c(=O)c1ccccc1n2C`, the molecule was called inactive.

`COc1ccc2c(c1OC)C(=O)N1CCc3cc4c(cc3C(=O)C21O)OCO4` (stereo not given): the call was inactive.

Turning to `O=c1ccn(C2OC(CO)C(O)C2O)c(=O)[nH]1` (stereo not given), the result was inactive.

In the case of `CC1(C)CC2C(O)c3cocc3CC(C)(O)C2C1` (stereo not given), the molecule was called inactive.

With `Cc1c(O)cc(C(C)C)c(O)c1-c1c(C)c(O)cc(C(C)C)c1O`, the outcome was inactive.

On to `CO[C@@H]1C(=O)CC[C@]2(O)CS[C@H](CC=C(C)C)[C@](C)(O)[C@@]12O`, for which the result was inactive.
